Source: PubChem (National Center for Advancing Translational Sciences (NCATS))
This is a sample that favours compounds with a hit; in the whole collection about 19% have one here.
TDP1 block: blocks human tyrosyl-DNA phosphodiesterase 1; Q9NUW8; AID 485290; recombinant TDP1, AlphaScreen DNA substrate cleavage; Potency, µM (titrated, usually from 130 µM), for inactives: at the highest dose activity change, negative = inhibition, hits mostly inhibitors; 350,000 tested, 0.28% active; also: nearly all actives have a fitted effect of over 40% in size
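Signal: AlphaScreen proximity between streptavidin donor and anti-FITC acceptor beads on intact substrate. Reaction: Tdp1 1 nM, substrate 15 nM final, 5 min RT after 15 min compound preincubation.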
DT40 TDP1 no CPT: qHTS for Inhibitors of human tyrosyl-DNA phosphodiesterase 1 (TDP1): qHTS in cells in absence of CPT | DT40 Tdp1-/- hTDP1 cells, no CPT, ATP luminescence, 48 h | Potency, µM (doses to about 46.2 µM), for the others: top-dose activity change, negative = growth inhibition, hits mostly inhibitors | 420,000 tested, 15% active | AID 686978, 2013; also: nearly all actives have a fitted effect of over 55% in size
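Stably hTDP1-transfected Tdp1-null chicken DT40 cells were treated with library compounds minus camptothecin and grown for at least 48 hr at 37 °C, after which cellular ATP was quantified by luminescence.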
RORgamma inh: ROR gamma (mouse) transcription inhibition | 310,000 tested, 5.4% active | Drosophila S2 Gal4-RORgamma UAS-luciferase reporter, 20 h | Potency, µM (series often up to 53.6 µM), for inactives: at the top dose activity change, negative = inhibition, actives largely listed as inhibitors | AID 2551; also: nearly all actives have a fitted effect of over 60% in size
Target sequence (P51450 whole entry, looked up, the tested form may be a part): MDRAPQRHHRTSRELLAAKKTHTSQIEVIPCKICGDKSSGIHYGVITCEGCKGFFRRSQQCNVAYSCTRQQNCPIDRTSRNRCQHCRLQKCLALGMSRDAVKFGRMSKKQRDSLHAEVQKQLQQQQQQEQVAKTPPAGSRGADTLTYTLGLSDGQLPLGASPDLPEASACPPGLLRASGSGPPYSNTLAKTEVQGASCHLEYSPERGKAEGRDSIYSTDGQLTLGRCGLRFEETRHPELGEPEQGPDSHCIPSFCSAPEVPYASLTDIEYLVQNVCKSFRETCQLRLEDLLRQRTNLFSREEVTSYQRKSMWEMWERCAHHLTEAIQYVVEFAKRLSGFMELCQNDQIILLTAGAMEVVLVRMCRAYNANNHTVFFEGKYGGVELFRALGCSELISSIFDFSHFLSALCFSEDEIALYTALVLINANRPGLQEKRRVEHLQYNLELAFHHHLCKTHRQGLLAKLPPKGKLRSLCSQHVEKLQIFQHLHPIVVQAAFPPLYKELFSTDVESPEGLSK
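In this cell-based reporter format, copper sulfate (700 uM final) drives Gal4–ROR gamma fusion expression from a metallothionein promoter in Drosophila Schneider cells; compounds preincubated 1 hr, reporter read after 20 hr at ambient temperature.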
TDP1 cell CPT: DT40-hTDP1 cell growth loss with CPT; chicken DT40 Tdp1-/-;hTDP1 cells + 20 nM CPT, ATP luminescence, 48 h; Potency, µM (doses to about 46.2 µM), for the others: at the highest dose activity change, negative = growth inhibition, hits mostly inhibitors; 420,000 tested, 12% active; AID 686979; also: nearly all actives have a fitted effect of over 55% in size
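Chicken DT40 Tdp1-/- cells complemented with human TDP1, 400 cells/well, exposed to compounds plus 20 nM camptothecin for at least 48 h at 37 C; viability read as ATP content by CellTiter-Glo luminescence.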
VP16 counter: inhibits Gal4-VP16 luciferase reporter, ROR gamma counter-screen; Drosophila S2 Gal4-VP16 UAS-luciferase, luminescence, 20 h; Potency, µM (doses to about 53.6 µM), inactives show at the highest dose activity, negative = inhibition, hits mostly inhibitors; 310,000 tested, 3.5% active;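 also: Gal4-VP16 expression switched on by copper sulfate through the metallothionein promoter; nearly all actives have a fitted effect of over 50% in size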
The depositor's hits bear a star; ! = not confirmed by another sample; [ ] = remark or other dose. Calls follow the shape of the dose curve; as a rule, active = well fitted curve in the direction sought with a large enough effect; inconclusive = small, poorly fitted or top-dose-only effect, or another doubt; inactive = no such curve, though single readings can be large; an effect the other way counts as inactive or inconclusive. % is scaled to controls: 0 for no effect and ±100 for the full control effect; potency is read from the fitted curve at half-maximal effect.

Results for Cc1ccc(N2CCN(c3c(CN4CCCC4)c(=O)oc4ccccc34)CC2)c(C)c1 ?
TDP1 block: -4%[12.3 µM]; DT40 TDP1 no CPT: inconclusive; TDP1 cell CPT: 16µM*

What do the screens show for `CCc1ccc(CN2CCCC(CNC(=O)c3cc(OC)cc(OC)c3)C2)cc1` (configuration not stated)?
DT40 TDP1 no CPT: inconclusive; RORgamma inh: -23%; TDP1 cell CPT: inconclusive; VP16 counter: 8%

What do the screens show for `CCCCn1c(N)c(N2CCOCC2)c(=O)n(CC(=O)NC(C)c2ccccc2)c1=O` (configuration not stated)?
TDP1 block: 9%; DT40 TDP1 no CPT: -2%; RORgamma inh: -8%; TDP1 cell CPT: 16%; VP16 counter: 3%

Results for Cc1ccc2nc(-c3ccncc3)c(NC3CCCCC3)n2c1 ?
TDP1 block: 5%; DT40 TDP1 no CPT: inconclusive; RORgamma inh: 17%; TDP1 cell CPT: 23µM*; VP16 counter: -16%

Results for CCC(=O)Nc1ccc(Cl)c(NC(=S)NC(=O)c2cc3ccccc3o2)c1 ?
TDP1 block: 5%; DT40 TDP1 no CPT: 5%; RORgamma inh: inconclusive; TDP1 cell CPT: -3%; VP16 counter: 3.5µM*

How did CCN(CCCNC(=O)c1cc2c(=O)[nH]c3ccc(C)cc3c2s1)Cc1ccccc1 do in these assays?
TDP1 block: 4%; DT40 TDP1 no CPT: 4.6µM*; TDP1 cell CPT: 7.3µM*

Results for O=C(CCCOc1ccc(Cl)cc1Cl)N/N=C/c1ccc(Cl)cc1 ?
TDP1 block: -5%; DT40 TDP1 no CPT: 23µM*; RORgamma inh: -41%; TDP1 cell CPT: inconclusive; VP16 counter: inconclusive

How did CC(=O)N1c2ccc(S(=O)(=O)N3CCC(C(=O)Nc4cccc(C)c4)CC3)cc2CC1C (configuration not stated) do in these assays?
TDP1 block: 2%; DT40 TDP1 no CPT: inconclusive; RORgamma inh: 43%; TDP1 cell CPT: 16µM*; VP16 counter: inconclusive

What do the screens show for `CC1CCN(CCOCCSc2ccc(Cl)cc2)CC1`?
TDP1 block: -12%; DT40 TDP1 no CPT: 18µM*; RORgamma inh: -28%; TDP1 cell CPT: inconclusive; VP16 counter: 2%

How did C=CCNC(=S)N/N=C(\C)c1ccccn1 do in these assays?
TDP1 block: 10%; DT40 TDP1 no CPT: 0.018µM*; RORgamma inh: 0.028µM*; TDP1 cell CPT: 0.01µM*; VP16 counter: 0.11µM*

How did O=C(CCCN1C(=O)/C(=C/c2cccc(Br)c2)SC1=S)NCCCN1CCOCC1 do in these assays?
TDP1 block: 14%; DT40 TDP1 no CPT: inconclusive; RORgamma inh: 10µM*; TDP1 cell CPT: 26µM*; VP16 counter: 0%

How did Cc1cc(C)n(C(=O)CNC(=O)c2ccc3c(c2)OCCO3)n1 do in these assays?
TDP1 block: -2%; DT40 TDP1 no CPT: -10%; RORgamma inh: 20%; TDP1 cell CPT: -19%; VP16 counter: -14%

How did N#Cc1cnc(Nc2nc3ccccc3o2)nc1-c1ccccc1 do in these assays?
TDP1 block: 11%; DT40 TDP1 no CPT: inconclusive; RORgamma inh: 2.5µM*; TDP1 cell CPT: inconclusive; VP16 counter: 5µM*

Results for O=C(Nc1cccc(Cc2ccccc2)c1)Nc1cccc2[nH]c([C@@H]3O[C@H](CO)[C@@H](O)[C@H](O)[C@H]3O)nc12 ?
DT40 TDP1 no CPT: -14%; TDP1 cell CPT: -19%

How did COc1ccccc1-c1noc(CCCC(=O)NC2CCCC2)n1 do in these assays?
TDP1 block: 0%[0.0935 µM]; DT40 TDP1 no CPT: inconclusive; RORgamma inh: -6%; TDP1 cell CPT: -7%; VP16 counter: 4%

How did Cc1cc(C(=O)Nc2cccc(C)c2C)c2c(C)nn(-c3cccc(F)c3)c2n1 do in these assays?
TDP1 block: 0%; DT40 TDP1 no CPT: -21%; TDP1 cell CPT: -2%

What do the screens show for `OCCOCCn1c(-c2ccccc2)nc(=S)c2c1CCCC2`?
TDP1 block: 5%; DT40 TDP1 no CPT: -7%; RORgamma inh: -21%; TDP1 cell CPT: -1%; VP16 counter: 1%

What do the screens show for `CC(=O)NC(Cc1cccc(C)c1)C(=O)NC1CCN(S(=O)(=O)c2ccccc2)CC1` (configuration not stated)?
DT40 TDP1 no CPT: -2%; RORgamma inh: -2%; TDP1 cell CPT: 11%; VP16 counter: -2%

Results for CC(NC=C1C(=O)OC(C)(C)OC1=O)C(=O)O (configuration not stated) ?
TDP1 block: 3%; DT40 TDP1 no CPT: 14%; RORgamma inh: 5%; TDP1 cell CPT: 0%; VP16 counter: -10%

Results for CCCCn1c(NCc2ccccc2O)nc2ccccc21 ?
TDP1 block: 8%; DT40 TDP1 no CPT: inconclusive; RORgamma inh: inconclusive; TDP1 cell CPT: inconclusive; VP16 counter: 23%

How did O=C(c1ccc(C(F)(F)F)cc1)N1CCN(S(=O)(=O)c2ccc3c(c2)OCCCO3)CC1 do in these assays?
TDP1 block: 2%; DT40 TDP1 no CPT: inconclusive; RORgamma inh: 13µM*; TDP1 cell CPT: inconclusive; VP16 counter: -4%

Results for CC(C)(C)Nc1oc(-c2ccccc2)nc1-c1ccccc1F ?
TDP1 block: 8%; RORgamma inh: -1%; VP16 counter: -1%

What do the screens show for `CCc1ccc(C(=O)CSc2nc3cc(S(=O)(=O)N4CCOCC4)ccc3n2CC)cc1`?
TDP1 block: 3%; DT40 TDP1 no CPT: inconclusive; RORgamma inh: 9%; TDP1 cell CPT: inconclusive; VP16 counter: -10%

What do the screens show for `CCNC(=O)CSc1nc2ccccc2c(=O)n1-c1cccc(OC)c1`?
TDP1 block: 1%; DT40 TDP1 no CPT: -8%; RORgamma inh: -1%; TDP1 cell CPT: 0%; VP16 counter: 5%

Results for CN(Cc1ccccc1)C(=O)c1[nH]cnc1C(=O)NCc1ccc(CNC(=O)OC(C)(C)C)cc1 ?
TDP1 block: 0%; DT40 TDP1 no CPT: 13µM*; TDP1 cell CPT: inconclusive

Results for CCS(=O)(=O)c1ccc(OC)c(N=Nc2ccc(O)c3ncccc23)c1 ?
TDP1 block: 12%; DT40 TDP1 no CPT: inconclusive; RORgamma inh: 1µM*; TDP1 cell CPT: inconclusive; VP16 counter: inconclusive

How did CCCN(CCC)S(=O)(=O)c1cccc(-c2csc(C)n2)c1 do in these assays?
DT40 TDP1 no CPT: 18µM*; RORgamma inh: 6%; TDP1 cell CPT: inconclusive; VP16 counter: 10%

How did CC(=O)Nc1ccc(SCC(CC(C)C)N2CCN(CC(C)C)CCC2=O)cc1 (configuration not stated) do in these assays?
TDP1 block: 1%; RORgamma inh: -2%; VP16 counter: -2%

What do the screens show for `COC(=O)c1ccccc1NC(=O)NC1CC1`?
TDP1 block: -6%; DT40 TDP1 no CPT: 2%; RORgamma inh: 4%; TDP1 cell CPT: 1%; VP16 counter: -5%

How did O=C(CCl)c1ccc(Cc2ncc(C(F)(F)F)cc2Cl)s1 do in these assays?
TDP1 block: 5%; DT40 TDP1 no CPT: 5.2µM*; RORgamma inh: -11%; TDP1 cell CPT: 3.3µM*; VP16 counter: -13%
